Reference: PubChem BioAssay AID1918990 (ICCB-Longwood Screening Facility, Harvard Medical School, 2023)
About 85 (0.3%) of roughly 29,000 compounds were called active.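 How the source made its calls: active means replicate mean overnight rise in green fluorescent reporter signal, 3 or more SD over negative controls; inactive means the rest.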 Many of the other results were omitted from the sample, so actives are more common in it than they were.

test: activators of Burkholderia fixLJ two-component system, primary screen, B. multivorans, GFP reporter (AID 1918990); conditions: B. multivorans fixK-promoter GFP reporter, 18 h; stronger effect = higher value

z-score, inactive:
O=C1CC(c2nnc(Cc3ccc(Cl)cc3)o2)CN1c1ccccc1 (stereo unspecified) 0.07
COc1cccc(Cn2c(SCc3ccc(C(=O)N4CCCCC4)cc3)nc3ccncc32)c1 -4.02
CCOc1ccc2nc(N3CCC(C(=O)Nc4cc(C)ccc4C)CC3)sc2c1 -0.96
CCn1c(C(=O)Nc2cc(Cl)ccc2C)cc2sc(Cl)cc21 -0.88
CCOc1ccc(S(=O)(=O)N(CC(=O)NCCSCc2ccc(C)cc2)c2ccccc2)cc1 -1.04
Cc1ccc(N2CC(C(=O)Nc3ccc(N(C)C)cc3)CC2=O)cc1Cl (stereo unspecified) 0.09
Cc1ccc(C)c(Nc2nnc(-c3ccc(C)c(S(=O)(=O)N4CCCCC4)c3)c3ccccc23)c1 -0.47
Cc1ccc(C(=O)NCCc2nc(N)cc(=O)[nH]2)n1C(F)F -0.52
CC(=O)c1c(C)n(S(=O)(=O)c2ccc(Cl)cc2)c2ccc(NS(=O)(=O)c3ccc(Cl)cc3)cc12 -0.71
COc1ccc(C2=NC3(CCCCC3)N(CC(=O)Nc3ccc(C(C)C)cc3)C2=O)cc1 -0.47
COC(=O)c1ccccc1NS(=O)(=O)c1ccc2c(c1)CCCN2C(C)=O -1.34
COc1ccccc1C1C(C(=O)N2CCCCC2)=C(C)Nc2nc3ccccc3n21 (stereo unspecified) -0.33
Cc1ccc2nc(-c3ccc(O)cc3)c(Nc3ccc4c(c3)OCO4)n2c1 0.53
Cn1c(=O)c2c(nc(SCC(=O)Nc3ccc(F)cc3)n2Cc2ccccc2)n(C)c1=O -1.14
COc1ccc(NC(=O)CCN2CCN(CCO)CC2)cc1 -3.11
Cc1c(NC(=O)c2cc(=O)c3ccccc3o2)c(=O)n(-c2ccccc2)n1C -0.69
CCOC(=O)c1cc2c(=O)n3ccccc3nc2n(CCCOC)c1=NC(=O)C(C)(C)Oc1ccc(Cl)cc1 -0.51
Cn1c(=O)nc2n(-c3ccc(Br)cc3)c3cccc(Cl)c3cc-2c1=O -1.2
CCC(=O)N1CCc2cc(S(=O)(=O)NCCC(=O)Nc3cccc(C)c3C)ccc21 -0.9
COc1ccc(CNc2nc(-c3ccc(Cl)cc3)nn2S(=O)(=O)c2ccc(C)cc2)cc1 -1.03
COCCNC(=O)c1cc(-c2cccc(Cl)c2)on1 1.09
COc1cccc(CNC(=O)C2CCC(CNS(=O)(=O)c3cccs3)CC2)c1 (stereo unspecified) -0.11
Cc1cc(C)nc(CCNC(=O)N(Cc2ccncc2)CC2CCC(=O)N2)n1 (stereo unspecified) 0.83
COc1ccc(-c2nc3ccccc3o2)cc1NC(=O)c1cc([N+](=O)[O-])ccc1N1CCOCC1 -1.81
CN(Cc1ccccc1)C(=O)c1cc2c(=O)n(C)c3ccccc3c2s1 0.14
COc1ccc(CCNCc2c(C(=O)O)c(C)n(Cc3cccc(C)c3)c2C)cc1OC -1.27
CN1CCCn2nc(C(=O)NCCCCc3ccccc3)cc2C1 -1.24
Cc1ccc(C(=O)Nc2ccc3[nH]c(=O)c(=O)[nH]c3c2)cc1 -0.29
CC(Sc1oc(-c2ccco2)nc1S(=O)(=O)c1ccc(Br)cc1)c1ccccc1 (stereo unspecified) -1.12
Nc1ccnc(N2CCCC(c3[nH]ncc3-c3ccc(F)cc3)C2)n1 (stereo unspecified) -0.16
CCCC(=O)Nc1cc2nn(-c3ccccc3)nc2cc1C -0.72
